The campaign covered roughly 1,400 compounds. About 25 (2%) were called active. Roughly 19% stayed inconclusive and do not appear here. The call rests on the fitted dose curve; in most records, active means well fitted inhibition curve with a large enough effect; inconclusive means small, poorly fitted or top-dose-only effect; inactive means flat fitted curve, though single readings scatter. These entries were drawn from the full list.
test: Nrf2 qHTS screen for inhibitors: A549 ARE-Fluc Cytotoxicity Counterscreen for Hit Validation; conditions: A549 ARE-Fluc cells; series mostly up to 46.1 µM; activity change, negative = cytotoxicity: at the top concentration
Excerpt: Nrf2 is a transcription factor that maintains cellular redox homoestasis and protects cells from xenobiotics. Nrf2 binds to the antioxidant response element (ARE) to induce gene expression of a broad spectrum of genes that encode for antioxidants. […] Finding a small molecule that act as an inhibitor of Nrf2 function would represent a novel therapeutic target that could lead to improvement in survival of patients undergoing chemo- and/or radio- therapy.
In collaboration with the Biswal laboratory, a cell based, luminescence assay (BugLite) was developed to detect the Nrf2 activity using the A549 ARE_Fluc cells (AID 504648). This assay was coupled with a fluorescence based (CellTiter Fluor) cytotoxicity assay to identify and exclude toxic compounds. This coupled assay was used to evaluate selected compounds for hit validation. The data herein is the result of the CellTiter Fluor assay where decrease in fluorescence signal = cytotoxicity. Inactivity is the desired outcome for this assay.
NIH Chemical Genomics Center [NCGC]
NIH Molecular Libraries Probe Centers Network [MLPCN]
Assay Submitter (PI): Shyam Biswal, Johns Hopkins University
[1] Shibata T., et al., Genetic alteration of Keap1 confers constitutive Nrf2 activation and resistance to chemotherapy in gallbladder cancer. Gastroenterology, 2008.
[2] Sjoblom T., et al., The consensus coding sequences of human breast and colorectal cancers. Science, 2006.
Five uL of cell suspension was dispensed into 1536-well white TC-treated plate using the Kalypsys dispenser to achieve a density of 5000 cells/well in all columns except column 1. The plates were incubated at 37deg C at 5% CO2 for 2 hours before 23 nL of compounds were added with the Kalypsys pin tool equipped with a 1,536-pin array. The control compounds Budesonide and Staurosporine were added at a concentration of 2mM. Budesonide was also added as a 1:10 titration, starting at 200uM, to achieve the dose-response control signal. The plates were incubated for 18-24 hour at 37deg C, 5% CO2 followed by a 5ul addition of 5% FBS OPTI-MEM growing media in column 1 as negative control. One microliter of 5x CellTiter Fluor (Promega) was added to each well and the assay plates were incubated at 37deg C, 5% CO2 for 30 minutes. The fluorescence signal was read using the PerkinElmer ViewLux plate reader (Ex = 405 nm /Em = 525 nm) for a 3 second exposure. After the signal was taken, 3 uL of 3x BugLite was dispensed into all wells. The plates were then incubated at room temperature for 15 minutes. A second ViewLux read (40 sec exposure) was performed to detect the luminescence signal. Cytotoxicity was assessed through the first fluorescent read while biochemical activity against Nrf2 was measured in the luminescent read. The data was normalized to the positive and negative controls.
On the % scale 0 is the no-effect control and ±100 the full control effect.

SMILES	activity change, negative = cytotoxicity	outcome
CCC(C)N1C(=O)S/C(=C/c2ccc(Sc3nc4ccccc4[nH]3)o2)C1=O (stereo unspecified)	-29.1% (inactive)	–
CC(C)(C)c1ccc(Oc2ccc(N)cc2)cc1	-24% (inactive)	–
CCOc1ccc(S(=O)(=O)N2CCCCC2)cc1NC(=O)CN1CCCC1c1cccs1 (stereo unspecified)	-3.35% (inactive)	–
O/N=C(\C[n+]1ccccc1)c1ccc(Br)cc1	-11.6% (inactive)	–
COc1ccc(C(=O)C[n+]2ccc(N)c(C)c2C)cc1	-28.1% (inactive)	–
Cc1csc[n+]1CCC1CCCCC1	-0.656% (inactive)	–
CCCCNc1nc2c(c(=O)n(C)c(=O)n2C)n1Cc1cccc(OC)c1	-14.8% (inactive)	–
COc1cccc(-c2nc(CS(=O)(=O)CC(=O)N3CCN(c4cc(C)ccc4C)CC3)c(C)o2)c1	-29.3% (inactive)	–
CC(C)Cn1c(N)c(C(=O)COC(=O)CN2C(=O)C3CC=CCC3C2=O)c(=O)n(C)c1=O (stereo unspecified)	-2.49% (inactive)	–
O=C1C=C(c2ccnc3cc(Cl)ccc23)C[C@@H](c2ccc3c(c2)OCO3)C1	-4.05% (inactive)	–
CN(Cc1cccnc1)C(=O)c1cc(COc2ccc3ncccc3c2)on1	-6.55% (inactive)	–
Cc1ccc(NS(=O)(=O)c2cccs2)cc1S(=O)(=O)N1CCCCCC1	-5.52% (inactive)	–
CC(=O)OC(C)C[N+](C)(C)C (stereo unspecified)	-23.7% (inactive)	–
Cn1nccc1C(=O)NC1CCCc2c1cnn2-c1ccc(F)cc1F (stereo unspecified)	0.272% (inactive)	–
COCCn1c(SCC(=O)Nc2ccccc2F)nc2c(c1=O)SCC2	0.723% (inactive)	–
CC(=O)N1c2ccc(S(=O)(=O)N3CCCC(C(=O)Nc4cccc(Cl)c4)C3)cc2CC1C (stereo unspecified)	-14.6% (inactive)	–
CC1CCCN(S(=O)(=O)c2ccc(C(=O)Nc3nnc(-c4ccncc4)o3)cc2)C1 (stereo unspecified)	-25.8% (inactive)	–
CC(=O)N1CCCc2cc(S(=O)(=O)N3CCCC(C(=O)N4CCN(c5cccc(Cl)c5)CC4)C3)ccc21 (stereo unspecified)	-11% (inactive)	–
O=C(CN1C(=O)c2ccccc2S1(=O)=O)N1CCc2ccccc21	-2.66% (inactive)	–
CC1(C)O[C@@H]2CC3C4C[C@H](F)C5=CC(=O)C=CC5(C)C4C(O)CC3(C)[C@]2(C(=O)CO)O1 (stereo partly specified)	-14.4% (inactive)	–
Cc1ccc(NC(=O)C2CC(=O)N(c3ccc4c(c3)OCCO4)C2)cc1S(=O)(=O)N1CCCCCC1 (stereo unspecified)	-20.8% (inactive)	–
C=CCC1(CC=C)CCCN1C(=O)c1cc(COc2ccc(-n3cncn3)cc2)on1	-4.31% (inactive)	–
COc1ccc(CC(=O)Nc2nc(-c3ccc(F)c(F)c3)cs2)cc1OC	-8.52% (inactive)	–
CC(C)(C)n1ncc2c(=O)n(Cc3ccc(C(=O)c4ccccc4)cc3)cnc21	-5.96% (inactive)	–
Brc1c(CSc2nncc3ccccc23)nc2ccccn12	-11.6% (inactive)	–
CCC(C)(C)c1ccc(Oc2ccc(NC(=O)COC(=O)C3=COCCO3)cc2)cc1	-17.9% (inactive)	–

SMILES	activity change, negative = cytotoxicity	outcome
OCCCNc1nccc(-c2cc(Nc3cccc(Cl)c3)ncn2)n1	-25.5% (inactive)	–
CC(=O)N1c2ccc(S(=O)(=O)N3CCCC(C(=O)NCc4ccc(Cl)cc4)C3)cc2CC1C (stereo unspecified)	-5.54% (inactive)	–
Cc1cc(C)c(-c2csc(NC(=O)CCCc3nc4ccccc4c(=O)[nH]3)n2)c(C)c1	-24.1% (inactive)	–
COc1ccc(CCNC(=O)c2ccc(CS(=O)(=O)c3ccc(Br)cc3)o2)cc1OC	-1.61% (inactive)	–
Cc1cccc(N2CCN(C(=O)CCS(=O)(=O)c3ccc4c(c3)NC(=O)C(C)S4)CC2)c1C (stereo unspecified)	-21.8% (inactive)	–
O=C(OCCOc1ccccc1Cl)c1cc(S(=O)(=O)N2CCCCC2)ccc1N1CCOCC1	-6.85% (inactive)	–
Cc1nc(N2CCOCC2)c2c(C)c(C(=O)Nc3ccc(C(F)(F)F)cc3)sc2n1	-23.1% (inactive)	–
Cc1ccc(S(=O)(=O)N2C[C@@H]3CCCC[C@@H]3[C@@H](C)[C@H]2c2cn(Cc3ccccc3)c3ccc(F)cc23)cc1	-6.88% (inactive)	–
Cc1ccc(S(=O)(=O)N2CCN(c3ncnc4ccccc34)CC2)cc1	–	inactive
COc1ccc(OC)c(Cc2cnc3nc(N)nc(N)c3c2C)c1	-13.1% (inactive)	–
O=C(Nc1ccncc1)c1c(F)cccc1F	-5.15% (inactive)	–
O=C(Nc1ccc(Br)cn1)C1CCN(S(=O)(=O)c2cccs2)CC1	-0.549% (inactive)	–
O=C(CCC(=O)N1CCN(S(=O)(=O)c2ccc(Cl)cc2)CC1)NCc1cccc(C(F)(F)F)c1	-20.4% (inactive)	–
Cc1cc(C(=O)NC2CCCc3c2cnn3-c2cccc(C)c2C)c(C)o1 (stereo unspecified)	-15.6% (inactive)	–
CCOC(=O)c1cnc(-n2nc(C)cc2C)nc1NNc1cc(C)nc(-c2ccccc2)n1	-16.4% (inactive)	–
COc1ccc(N2CCN(C(=O)CSCc3nc(-c4ccccc4Cl)oc3C)CC2)cc1	-16.2% (inactive)	–
CCCOc1ccc(Cc2c(Cl)nc(SC)nc2NC)cc1	7.6% (inactive)	–
O=c1[nH]c(SCc2cccc(F)c2)nc2ccccc12	7.99% (inactive)	–
O=C(CSc1nnc2c(n1)[nH]c1ccccc12)NC1CCCCC1	-1.2% (inactive)	–
CCCN(c1ccc(C(C)C)cc1)S(=O)(=O)c1c(C)[nH]c(=O)[nH]c1=O	-10.9% (inactive)	–
CC1CCN(S(=O)(=O)c2ccc(NC(=O)C3CC(=O)N(c4ccccc4)C3)cc2)CC1 (stereo unspecified)	-2.32% (inactive)	–
CCCOc1ccc(C(=O)Nc2ccc3oc(-c4cccc(Cl)c4Cl)nc3c2)cc1	0.327% (inactive)	–
c1ccc(C(=NNc2nc3ccccc3s2)c2ccccn2)cc1	-27.2% (inactive)	–
CCNS(=O)(=O)c1ccc(CCC(=O)N2CCN(c3cc(Cl)ccc3C)CC2)cc1	-12.7% (inactive)	–
Cc1c(Cl)cccc1NC(=O)Cn1cc(C(=O)c2cccs2)c2ccccc21	-25.4% (inactive)	–

— PubChem BioAssay AID720523 (National Center for Advancing Translational Sciences (NCATS), 2013)
